Rows were chosen to be rich in hits. Some 9.4% of all compounds tested hit in one or more screens of this group.
Pf growth 48h: P. falciparum growth inhibition at 48 hours (one generation); P. falciparum luciferase growth in erythrocytes, 48 h; Potency, µM (top dose mostly 28.7 µM), without a hit: at the highest dose activity change, negative = inhibition, most hits filed as inhibitors; 310,000 compounds, 5.9% hits; note: % is set by controls: 0 for no effect and ±100 for the full control effect
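Read-out is firefly luciferase luminescence from an integrated reporter in P. falciparum, so falling signal marks reduced parasite growth. Infected erythrocytes were at 2% hematocrit and 0.1% parasitemia (final) in Albumax-supplemented RPMI 1640.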
AMA1-RON2 inh: AMA1-RON2 (P. falciparum) interaction inhibition; AlphaScreen AMA1-biotinylated RON2 peptide binding; Potency, µM (series often up to 58.2 µM), inactives show at the top dose activity change, negative = inhibition, most hits filed as inhibitors; 360,000 compounds, 0.2% hits;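 note: 0% = vehicle wells and -100% = peptide control; nearly all actives have a fitted effect of over 45% in size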
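AMA1 (3D7) with his tag at 25 nM final met compounds first, then biotinylated RON2 peptide at 25 nM; detection used donor plus acceptor beads, 10 µg/mL apiece, read by AlphaScreen after 30 min at room temperature.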
Pf growth 96h: P. falciparum growth inhibition at 96 hour, primary screen for plastid delayed-death inhibitors; P. falciparum luciferase reporter growth, 96 h; Potency, µM (top dose mostly 28.7 µM), for inactives: at the highest dose activity change, negative = inhibition, hits mostly inhibitors; 320,000 compounds, 6.9% hits; AID 504834; note: % is set by controls: 0 for no effect and ±100 for the full control effect
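P. falciparum expressing integrated firefly luciferase, in erythrocytes at 2% hematocrit, 0.05% parasitemia, incubated with compounds 96 h at 37 C, 5% CO2. Growth inhibition read as loss of luminescence; two-generation exposure targets delayed-death apicoplast inhibitors.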
SARS PLpro yeast: SARS-CoV PLP inhibition in yeast | 330,000 compounds, 0.19% hits | S. cerevisiae expressing SARS-CoV PLpro, growth rescue | AID 485353 | Potency, µM (top dose mostly 32.9 µM), for inactives: at the top dose activity, positive = growth rescue, actives largely listed as activators; calls by dose curve; note: 0% is about no effect; nearly all actives have a fitted effect of over 55% in size
* hit, by the source's call; ? = inconclusive; / = no result shown. Unless noted, calls come from the whole dose curve; as a rule, active = well fitted curve in the direction sought with a large enough effect; inconclusive = small, poorly fitted or top-dose-only effect, or another doubt; inactive = no such curve, though single readings can be large; an effect the other way counts as inactive or inconclusive. Potency is the fitted concentration of half-maximal effect.

SMILES	Pf growth 48h	AMA1-RON2 inh	Pf growth 96h	SARS PLpro yeast
COC[C@H]1CCCN1[C@@H]1CS(=O)(=O)N[C@H]1COCc1ccccc1	/	8%	/	/
CC(C)CC(OC(=O)c1cccs1)C(=O)NCc1ccco1 (centres undefined)	13µM*	-5%	-8%	1%
Cc1ccc(-c2cc(C(F)F)nc(N3CCC(C)CC3)n2)cc1	?	14%	63%	?
Cc1ccc(OCc2cc(C(=O)NC3CCCCC3)no2)cn1	17%	-3%	13µM*	-9%
C=CCOC(=O)C1=C[C@@H](c2ccccc2)[C@H](CCCO)[C@@H](OCC)O1	3%	0%	11%	1%
CCN1C(=O)/C(=C2\SC(=S)N(CCCOC)C2=O)c2ccccc21	?	-15%	10µM*	-3%
c1ccc(CCn2nnnc2C(c2cccs2)N2CCN(Cc3ccc4c(c3)OCO4)CC2)cc1 (centres undefined)	?	?	-5%	5%
Cn1c(N2CCOCC2)c(/C=N/OC(=O)c2cccnc2Cl)c2ccccc21	?	9%	3%	1%
CN(CC1CCOCC1)C(=O)c1ccc2nc(Cc3cccc(Cl)c3)oc2c1	-15%	-8%	?	0%
CCCCCn1c(=S)[nH]c2ncccc2c1=O	2%	43%	9.3µM*	2%
CC(C)(C)CC(C)(C)NCC(O)COc1c(F)cc(Br)cc1F (centres undefined)	/	-5%	0.59µM*	-7%
COC(=O)c1cc(S(=O)(=O)NCc2cccs2)c[nH]1	3%	9%	12µM*	1%
COc1ccc2c(-c3ccccc3)cc(SCC(N)=O)nc2c1	-20%	-16%	2%	-7%
COc1ccc2cc(Br)ccc2c1CC(=O)NC1CC(C)(C)NC(C)(C)C1	/	-7%	8.3µM*	10%
Cc1ccc(CN2CCC(c3nc4ccc(Cl)cc4[nH]3)CC2)cc1	8.3µM*	-10%	?	1%
Cc1sc2ncn(CC(=O)N3CCCCC3)c(=O)c2c1C	-1%	-24%	?	3%
OCCN1CCN(C(c2cccs2)c2ccc3cccnc3c2O)CC1 (centres undefined)	2.1µM*	/	0%	-33%
COc1ccc(OC)c(-n2c(=S)[nH]c3cc(C(=O)N(C)Cc4ccccc4)ccc3c2=O)c1	?	95%	9.3µM*	1%
O=C(NC1CCCCC1)c1cccc2c1C(=O)c1ccc(N3CCC(Cc4ccccc4)CC3)cc1S2(=O)=O	/	-5%	/	-5%
Cc1c(Cl)cccc1N/C(SCC(=O)N1CCCCCC1)=C(/C#N)c1nc2ccccc2s1	2.1µM*	8%	1.5µM*	5%
CCC(=O)c1ccc(OCC(O)CNCc2ccc(F)cc2)cc1 (centres undefined)	-6%	-10%	?	-15%
O=C(O)c1cc2ccccc2oc1=O	19%	-2%	27%	5%
CCOC(=O)C1CCN(c2nc3ccccc3nc2C(C#N)C(=O)OC(C)C)CC1 (centres undefined)	?	-13%	9%	-2%
COCc1cc(Sc2cccc(Cl)c2Cl)nc(-c2ccccc2)n1	?	47%	12µM*	-14%
Fc1ccc(-c2cc3nc(-c4ccccc4)cc(N4CCOCC4)n3n2)cc1	/	6%	65%	-2%
SMILES	Pf growth 48h	AMA1-RON2 inh	Pf growth 96h	SARS PLpro yeast
CCOC(=O)c1c(C)nc2sc3c(=O)n(-c4ccc(C(C)=O)cc4)cnc3c2c1-c1ccc(Cl)cc1	/	-14%	3.7µM*	-5%
O=C(c1cccc(Oc2ccc([N+](=O)[O-])cc2Cl)c1)N1CCOCC1	10%	3%	?	0%
Cc1ccc(NC(=O)CSc2nnc(Cc3ccccc3)o2)cc1	97%	12%	12µM*	2%
COc1ccccc1C(=O)Nc1ccnn1C1CCN(C(C)CSC)CC1 (centres undefined)	13%	-9%	?	0%
Cc1cc(C)nc(N2CCC(C(=O)Nc3ccc4c(c3)CCC4)CC2)n1	16%	-3%	12µM*	3%
COc1ccccc1OCCCCN1CCN(C(c2ccccc2)c2ccccc2)CC1	?	?	12µM*	-4%
CCCCn1c(-c2cccnc2)n[nH]c1=S	-1%	11%	2.6µM*	5%
CCOC(=O)C1CCN(C(=O)c2ccc(OCC)c(OCC)c2)CC1	-22%	21%	15µM*	2%
Nc1nc(C23CC4CC(CC(Cl)(C4)C2)C3)cs1	13%	-18%	9%	-5%
CCOC(=O)c1c(NC(=O)CN2CCN(C(=O)C3CCCO3)CC2)sc(C)c1C (centres undefined)	?	-13%	-6%	/

High-throughput results: PubChem BioAssay, National Center for Advancing Translational Sciences (NCATS)
